Laboratory results taken from PubChem BioAssay (Tox21).
Results filed as inconclusive are left out. Activity calls are given as the source filed them. Unless noted, calls follow the shape of the full dose curve.

Legend:
[1] = Nuclear factor erythroid 2-related factor 2/antioxidant responsive element (Nrf2/ARE) small molecule agonists: luciferase reporter gene qHTS assay in human keratinocytes (AID 1919969); also: nearly all actives have a fitted effect of over 35% in size
[2] = target: Gonadotropin-releasing hormone receptor (Homo sapiens) (UniProt P30968); assay: Human gonadotropin-releasing hormone receptor (GnRHR) small molecule agonists, calcium flux assay in GnRHR-HEK293 cells (AID 1920063); also: nearly all actives have a fitted effect of over 35% in size
Gonadotropin-releasing hormone receptor (Homo sapiens), sequence (P30968 whole entry, looked up): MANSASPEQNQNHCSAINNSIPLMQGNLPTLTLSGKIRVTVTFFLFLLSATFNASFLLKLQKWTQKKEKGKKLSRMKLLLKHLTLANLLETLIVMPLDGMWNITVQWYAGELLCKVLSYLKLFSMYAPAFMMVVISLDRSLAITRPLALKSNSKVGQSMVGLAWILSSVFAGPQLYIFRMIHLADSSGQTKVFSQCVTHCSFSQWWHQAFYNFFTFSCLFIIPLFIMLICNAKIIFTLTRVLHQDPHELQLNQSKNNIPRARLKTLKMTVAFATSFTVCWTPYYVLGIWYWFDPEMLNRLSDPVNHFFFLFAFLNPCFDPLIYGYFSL
Method in brief: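 We seeded human GnRHR-expressing HEK293 cells for 18 hours, loaded them with calcium dye for an hour at 37 C, added test compounds, and recorded fluorescence intensity kinetically for three minutes.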

[3] = target: KiSS-1 receptor (Homo sapiens) (UniProt Q969F8); assay: Human kisspeptin (KISS1R) small molecule agonists, calcium flux assay in KISS1R-HEK293 cells (AID 1920064; active = well fitted activation curve with a large enough effect in the repeat runs)
KiSS-1 receptor (Homo sapiens), sequence (Q969F8 whole entry, looked up): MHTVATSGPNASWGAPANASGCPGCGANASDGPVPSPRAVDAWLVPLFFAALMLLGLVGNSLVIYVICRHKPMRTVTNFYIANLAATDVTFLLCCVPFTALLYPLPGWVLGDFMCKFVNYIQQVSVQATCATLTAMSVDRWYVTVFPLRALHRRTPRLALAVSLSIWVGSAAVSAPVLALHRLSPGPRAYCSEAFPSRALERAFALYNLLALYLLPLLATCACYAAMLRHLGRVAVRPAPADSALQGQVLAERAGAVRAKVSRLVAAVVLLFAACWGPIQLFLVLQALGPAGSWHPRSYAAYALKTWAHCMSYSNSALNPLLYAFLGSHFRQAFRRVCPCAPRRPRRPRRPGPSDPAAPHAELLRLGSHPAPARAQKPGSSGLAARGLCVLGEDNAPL
Method in brief: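 Kinetic calcium assay, 1 s sampling over 3 min at Ex/Em 480/540, in HEK293 cells engineered with human KISS1R; compounds delivered in DMSO after 1 h dye loading.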

[4] = G protein-coupled receptor (GPCR) small molecule agonists, calcium flux assay: HEK293 wild type cell line counter screen (AID 1920065)
Method in brief: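 Calcium-sensitive dye, loaded 1 h at 37 C into cells cultured 18 h, reports compound-evoked calcium release as fluorescence (Ex/Em 480/540), measured over 3 min. Agonist mode; 15-point titrations, triplicate.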

[5] = p53 small molecule agonists, cell-based qHTS assay with human liver microsomes (AID 1963577)
Method in brief: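 p53RE-bla cells, 4,000/well, compound added after 5 h, with human liver microsomes 0.5 mg/mL and NADPH 0.5 mg/mL final; 16 h at 37 C, then LiveBLAzer 2 h RT, fluorescence.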

[6] = p53 small molecule agonists, cell-based qHTS assay with rat liver microsomes (AID 1963578)
Method in brief: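 p53RE-bla cells, 4,000/well, pre-incubated 5 h, then given compounds plus rat liver microsomes (0.5 mg/mL final) and NADPH (0.5 mg/mL final). Incubation 16 h at 37 C; beta-lactamase reporter read by LiveBLAzer fluorescence after 2 h at room temperature.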

[7] = p53 small molecule agonists, cell-based qHTS assay with human liver microsomes: qHTS cell viability counter screen (AID 1963579); also: nearly all actives have a fitted effect of over 45% in size
Method in brief: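 p53RE-bla cells, 4,000/well, dosed 5 hours after plating, with human liver microsomes (0.5 mg/mL final) plus NADPH (0.5 mg/mL final), 16 hours at 37 C. Viability read as CellTiter-Glo luminescence after 30 min at room temperature.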

[8] = p53 small molecule agonists, cell-based qHTS assay with rat liver microsomes: qHTS cell viability counter screen (AID 1963580); also: nearly all actives have a fitted effect of over 45% in size
Method in brief: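 Intracellular ATP, by CellTiter-Glo luminescence, defines viability. HCT-116 p53RE-bla cells, 4,000 per well, were compound-treated in the presence of rat liver microsomes and NADPH for 16 h at 37 C.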

[9] = p53 small molecule agonists, cell-based qHTS assay: qHTS cell viability counter screen (AID 1963581); also: nearly all actives have a fitted effect of over 45% in size
Method in brief: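 Following 5 h attachment, HCT-116 p53RE-bla cells took up compound for 16 h at 37 C; the reporter was read with B/G FRET substrate (2 h RT), and viability then via CellTiter-Glo ATP luminescence.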

[10] = p53 small molecule agonists, cell-based qHTS assay (AID 1963582; active = well fitted activation curve with a large enough effect in the signal ratio in the repeat runs, not every such curve was filed as active; the % refers to the signal ratio)
Method in brief: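 In this cell-based concentration-response screen, a p53 response element drives beta-lactamase; cells received DMSO-borne compounds after 5 h culture and were incubated a further 16 h before FRET substrate development.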

[11] = target: 5-hydroxytryptamine receptor 2A (Homo sapiens) (UniProt P28223); assay: 5-hydroxytryptamine receptor 2A (HTR2A) small molecule antagonists, cell-based qHTS assay (AID 1963586); also: nearly all actives have a fitted effect of over 45% in size
5-hydroxytryptamine receptor 2A (Homo sapiens), sequence (P28223 whole entry, looked up): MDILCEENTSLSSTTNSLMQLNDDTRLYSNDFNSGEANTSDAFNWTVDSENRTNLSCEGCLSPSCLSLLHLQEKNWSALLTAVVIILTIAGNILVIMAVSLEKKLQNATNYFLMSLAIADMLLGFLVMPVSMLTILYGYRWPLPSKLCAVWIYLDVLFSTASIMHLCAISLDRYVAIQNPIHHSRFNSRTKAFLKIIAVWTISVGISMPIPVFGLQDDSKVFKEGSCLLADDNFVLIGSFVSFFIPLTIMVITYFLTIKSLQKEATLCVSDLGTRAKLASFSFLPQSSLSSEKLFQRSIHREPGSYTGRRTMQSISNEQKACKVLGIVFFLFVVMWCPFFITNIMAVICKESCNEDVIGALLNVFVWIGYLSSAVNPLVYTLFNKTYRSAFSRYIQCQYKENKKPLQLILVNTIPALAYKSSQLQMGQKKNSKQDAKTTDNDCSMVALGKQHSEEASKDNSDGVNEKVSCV
Method in brief: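 Antagonist-mode intracellular calcium assay: DOI (4 nM) added after 5 min compound pre-incubation at room temperature to dye-loaded HTR2A-CHO cells. Fluorescence followed for 3 min, sampled every second.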

[12] = target: 5-hydroxytryptamine receptor 2A (Homo sapiens) (UniProt P28223); assay: 5-hydroxytryptamine receptor 2A (HTR2A) small molecule agonists, cell-based qHTS assay (AID 1963587); also: nearly all actives have a fitted effect of over 30% in size
Method in brief: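 Kinetic calcium-flux fluorescence (2 min, 1 sec intervals) after compound addition in agonist mode. HTR2A-CHO cells were cultured 18 h, then dye-loaded 1 h at 37 C.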

[13] = target: Muscarinic acetylcholine receptor M1 (Homo sapiens) (UniProt P11229); assay: Cholinergic receptor muscarinic 1 (CHRM1) small molecule antagonists, cell-based qHTS assay (AID 1963588); also: nearly all actives have a fitted effect of over 40% in size
Muscarinic acetylcholine receptor M1 (Homo sapiens), sequence (P11229 whole entry, looked up): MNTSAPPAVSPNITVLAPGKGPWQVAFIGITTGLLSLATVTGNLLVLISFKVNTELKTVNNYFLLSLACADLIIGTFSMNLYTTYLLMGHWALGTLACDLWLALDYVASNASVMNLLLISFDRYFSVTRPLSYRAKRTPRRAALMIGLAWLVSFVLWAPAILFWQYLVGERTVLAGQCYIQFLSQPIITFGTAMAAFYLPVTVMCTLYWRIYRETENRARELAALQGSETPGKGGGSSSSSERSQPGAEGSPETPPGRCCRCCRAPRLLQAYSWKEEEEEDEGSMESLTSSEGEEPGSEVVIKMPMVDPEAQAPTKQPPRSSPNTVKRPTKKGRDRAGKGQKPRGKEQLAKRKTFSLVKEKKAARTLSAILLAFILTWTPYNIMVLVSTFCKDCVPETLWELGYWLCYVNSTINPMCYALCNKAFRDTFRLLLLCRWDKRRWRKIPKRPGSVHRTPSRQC
Method in brief: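 CHRM1-CHO calcium-flux assay, antagonist mode. Cells were seeded 18 h, dye-loaded 1 h at 37 C and given compound for 5 min at RT, then acetylcholine was added at 50nM. FDSS fluorescence was read 3 min; 15 concentrations, three runs.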

[14] = target: Muscarinic acetylcholine receptor M1 (Homo sapiens) (UniProt P11229); assay: Cholinergic receptor muscarinic 1 (CHRM1) small molecule agonists, cell-based qHTS assay (AID 1963589); also: nearly all actives have a fitted effect of over 35% in size
Method in brief: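 Measures agonist-induced intracellular calcium rise. Stable human CHRM1 CHO line, 1 h dye load at 37 C, compounds from DMSO, kinetic fluorescence read.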

[15] = cAMP Responsive Elements (CRE) small molecule agonists, cell-based qHTS assay (AID 1963590)
Method in brief: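 A CRE-responsive beta-lactamase reporter in HEK 293T cells was used. Treatment ran 3 h at 37 C; detection used LiveBLAzer B/G FRET substrate for 2 h at room temperature.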

[16] = cAMP Responsive Elements (CRE) small molecule antagonists, cell-based qHTS assay (AID 1963591; active = well fitted inhibition curve with a large enough effect in the signal ratio in the repeat runs, not every such curve was filed as active; the % refers to the signal ratio)
Method in brief: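 HEK293T cells carrying a CRE-driven beta-lactamase reporter receive compound and NKH477 (0.25 uM final) for 3 h. Fluorescence from LiveBLAzer B/G FRET substrate is read after 2 h at room temperature.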

[17] = target: Beta-2 adrenergic receptor (Homo sapiens) (UniProt P07550); assay: Adrenergic beta2 receptor (ADRB2) small molecule antagonists, cell-based qHTS assay (AID 1963592); also: series mostly up to about 92 µM; nearly all actives have a fitted effect of over 50% in size
Beta-2 adrenergic receptor (Homo sapiens), sequence (P07550 whole entry, looked up): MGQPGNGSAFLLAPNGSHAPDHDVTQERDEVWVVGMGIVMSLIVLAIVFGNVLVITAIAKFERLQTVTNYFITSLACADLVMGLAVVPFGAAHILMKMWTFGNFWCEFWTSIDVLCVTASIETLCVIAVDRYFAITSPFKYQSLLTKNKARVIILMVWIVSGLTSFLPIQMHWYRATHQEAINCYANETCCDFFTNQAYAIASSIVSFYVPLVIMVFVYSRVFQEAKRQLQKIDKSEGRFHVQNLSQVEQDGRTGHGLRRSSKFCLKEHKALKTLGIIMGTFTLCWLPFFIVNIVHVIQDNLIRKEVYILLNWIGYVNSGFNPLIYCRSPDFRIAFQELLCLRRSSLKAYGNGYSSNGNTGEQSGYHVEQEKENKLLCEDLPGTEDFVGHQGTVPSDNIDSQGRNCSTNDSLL
Method in brief: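 Cells (CHO, stable ADRB2 overexpression) incubated 18-20hr at 37C; compounds added from DMSO; agonist mix (1nM isoproterenol, 100uM IBMX, 25uM Ro-20-1724) added; 0.5hr RT; d2-cAMP and anti-cAMP-cryptate added; 1hr RT; 665/615 nm read.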

[18] = target: Beta-2 adrenergic receptor (Homo sapiens) (UniProt P07550); assay: Adrenergic beta2 receptor (ADRB2) small molecule agonists, cell-based qHTS assay (AID 1963593);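 also: CHO cells stably overexpressing human ADRB2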
Method in brief: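 CHO cells stably over-expressing ADRB2 were plated overnight at 37C, then dosed with compounds plus a stimulation mix containing 100uM IBMX and 25uM Ro-20-1724 for 0.5hr at room temperature. cAMP was measured by HTRF competition, 1hr.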

[19] = target: D(2) dopamine receptor (Homo sapiens) (UniProt P14416); assay: Dopamine D2 receptor (DRD2) small molecule agonists, cell-based qHTS assay (AID 1963594); also: nearly all actives have a fitted effect of over 35% in size
D(2) dopamine receptor (Homo sapiens), sequence (P14416 whole entry, looked up): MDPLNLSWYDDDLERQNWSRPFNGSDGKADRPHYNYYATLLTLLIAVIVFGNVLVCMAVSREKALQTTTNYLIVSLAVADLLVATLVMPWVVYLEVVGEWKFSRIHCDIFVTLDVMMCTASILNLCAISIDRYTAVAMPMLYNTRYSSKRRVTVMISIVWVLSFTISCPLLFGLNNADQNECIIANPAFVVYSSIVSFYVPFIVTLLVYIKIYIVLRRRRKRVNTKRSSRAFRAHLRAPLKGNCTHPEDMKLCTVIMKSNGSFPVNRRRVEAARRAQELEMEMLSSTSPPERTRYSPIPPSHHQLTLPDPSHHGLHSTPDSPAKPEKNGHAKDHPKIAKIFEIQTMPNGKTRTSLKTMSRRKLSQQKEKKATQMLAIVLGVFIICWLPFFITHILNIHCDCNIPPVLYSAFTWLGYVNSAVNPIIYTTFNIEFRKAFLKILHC
Method in brief: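 cAMP accumulation in DRD2-HEK293 cells measured by HTRF after 1 h detection; compounds added 10 min before NKH477 (200nM […]) forskolin-analogue stimulation, 30 min at room temperature, with Ro20-1724 present at 0.1 mM final.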

[20] = target: D(2) dopamine receptor (Homo sapiens) (UniProt P14416); assay: Dopamine D2 receptor (DRD2) small molecule antagonists, cell-based qHTS assay (AID 1963595; active = well fitted inhibition curve with a large enough effect in the signal ratio in the repeat runs, with a control signal flat; the % refers to the signal ratio)
Method in brief: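 Human DRD2 antagonist qHTS measuring cAMP by HTRF. The cells are exposed to compound for 10 min, then to NKH477 (200 nM) and quinpirole (12 nM) for 30 min at RT, with Ro20-1724 (0.1 mM) present throughout.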

Measured: Potency

O=c1[nH][nH]c(=O)c2cc([N+](=O)[O-])ccc12
inactive: all assays above

O=C(O)c1cccnc1C(=O)O
not listed: [12]
inactive: all other assays above

CC(=O)N(O)CCCCCNC(=O)CCC(=O)N(O)CCCCCNC(=O)CCC(=O)N(O)CCCCCN
not listed: [17] | [18]
inactive: all other assays above

C=CC(=O)OCCN(CC)CC
not listed: [19]
inactive: all other assays above

CC1C(C)(C)C2=C(C(=O)CCC2)C1(C)C (configuration not stated)
inactive: all assays above

CCCCCCCC(OC)OC
not listed: [14]
inactive: all other assays above

CC(C)(C)c1ccc(CCC=O)cc1
not listed: [17] | [18] | [19]
inactive: all other assays above

Clc1cc(Cl)c(Cl)c(Cl)c1Cl
not listed: [16]
inactive: all other assays above

Clc1ccc2c(Cl)ccnc2c1
inactive: all assays above

CC1(C)Oc2ccc(C#N)cc2[C@@H](N2CCCC2=O)[C@@H]1O
not listed: [9] | [17]
inactive: all other assays above

O=C(O)c1ccc(O)cc1O
not listed: [8]
inactive: all other assays above

CC1=CCC(=O)O1
not listed: [12] | [13] | [18]
inactive: all other assays above

CO[Si](C)(C)OC
not listed: [11] | [14]
inactive: all other assays above

CCCCCC(CC)OC(=O)CCCOc1ccc(Cl)cc1Cl (configuration not stated)
not listed: [5]
inactive: all other assays above
